About 83,000 compounds went through this panel and 20% of them were active in at least one assay; those are over-represented in the sample as a whole.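 Assay: single dose, 48 h. Readout: percent growth (0 = no net growth; negative = cell death). Active: <10.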 A number with no mark means an inactive call. Calls of active or inactive are those of the source.
Experiments:
Assay in all cases: NCI-60 one-dose screen, 48 h (100 = growth as untreated, 0 = no growth, -100 = all killed)
Conditions in all cases: 10 µM unless noted
NCI-H23 lung = system: NCI-H23 lung
NCI-H226 lung = system: NCI-H226 lung
NCI-H322M lung = system: NCI-H322M lung
HOP-62 NSCLC = system: HOP-62 NSCLC
NCI-H460 lung = system: NCI-H460 lung
HOP-92 NSCLC = system: HOP-92 NSCLC
NCI-H522 lung = system: NCI-H522 lung
A549/ATCC NSCLC = system: A549/ATCC NSCLC
786-0 renal = system: 786-0 renal
COLO 205 colon = system: COLO 205 colon
DU-145 prostate = system: DU-145 prostate
K-562 leukemia = system: K-562 leukemia
MALME-3M melanoma = system: MALME-3M melanoma
MDA-MB-231 breast = system: MDA-MB-231 breast
SF-268 CNS = system: SF-268 CNS
SF-295 CNS = system: SF-295 CNS
SF-539 CNS = system: SF-539 CNS
UACC-257 melanoma = system: UACC-257 melanoma
M14 melanoma = system: M14 melanoma
RXF 393 renal = system: RXF 393 renal

Molecule Cc1ccc(Nc2nc3c(s2)C2=CC[C@@H]4[C@H](CC[C@]5(C)C(=O)CC[C@@H]45)[C@@]2(C)CC3)cc1 has a growth (NCI-H23 lung) of 58.4%, a growth (NCI-H226 lung) of 69.5% and a growth (NCI-H322M lung) of 61.8%. The growth (HOP-62 NSCLC) was 43.4%, the growth (NCI-H460 lung) was 38.9% and the growth (HOP-92 NSCLC) was 78.6%. For the same molecule, the growth (NCI-H522 lung) was 56.3%, the growth (A549/ATCC NSCLC) was 55.8% and the growth (786-0 renal) was 9.1% (active). For the same molecule, the growth (COLO 205 colon) was 63.5%, the growth (DU-145 prostate) was 46.5% and the growth (K-562 leukemia) was 19.8%. It also gave a growth (MALME-3M melanoma) of 70%, a growth (MDA-MB-231 breast) of 52.8% and a growth (SF-268 CNS) of 56.3%. For the same molecule, the growth (SF-295 CNS) was 5.48% (active), the growth (SF-539 CNS) was 3.73% (active) and the growth (UACC-257 melanoma) was 80.3%. The growth (M14 melanoma) was 62.2%.
COC[C@@H]1C[C@@]2(C)[C@@H](CC[C@@H]3[C@@H]2CC[C@@]2(C)[C@H]3CC[C@]2(C)O)CC1=O was tested, and the growth (NCI-H23 lung) was 108%, the growth (NCI-H226 lung) was 106% and the growth (NCI-H322M lung) was 105%. It also gave a growth (HOP-62 NSCLC) of 107%, a growth (NCI-H460 lung) of 101% and a growth (HOP-92 NSCLC) of 100%. The growth (NCI-H522 lung) was 73.6%, the growth (A549/ATCC NSCLC) was 90.6% and the growth (786-0 renal) was 94.9%. For the same molecule, the growth (COLO 205 colon) was 109%, the growth (DU-145 prostate) was 102% and the growth (K-562 leukemia) was 85.8%. The growth (MALME-3M melanoma) was 96.4%, the growth (MDA-MB-231 breast) was 116% and the growth (RXF 393 renal) was 105%. The growth (SF-268 CNS) was 102%, the growth (SF-539 CNS) was 90.7% and the growth (UACC-257 melanoma) was 83.2%. For the same molecule, the growth (M14 melanoma) was 94.5%.
With C/C=C(\C)C(=O)O[C@@H]1C(O)[C@H]2OC(COC(=O)CCC(=O)CCCCCC[C@H](CCCCC)O[C@@H]3OC(C)[C@H](OC(C)=O)C(O)[C@H]3O2)[C@H]1OC(=O)/C=C/c1ccccc1 (stereo not given in full) the growth (NCI-H23 lung) was 37.1%, the growth (NCI-H226 lung) was 1.09% (active) and the growth (NCI-H322M lung) was 27%. The growth (HOP-62 NSCLC) was -2.42% (active), the growth (NCI-H460 lung) was 15.9% and the growth (HOP-92 NSCLC) was -11.4% (active). The growth (NCI-H522 lung) was 20.9%, the growth (A549/ATCC NSCLC) was 20.2% and the growth (786-0 renal) was 5.52% (active). For the same molecule, the growth (COLO 205 colon) was -2.63% (active), the growth (DU-145 prostate) was 22.5% and the growth (K-562 leukemia) was 30.2%. For the same molecule, the growth (MALME-3M melanoma) was 14.9%, the growth (MDA-MB-231 breast) was -5.32% (active) and the growth (SF-268 CNS) was 18.1%. For the same molecule, the growth (SF-295 CNS) was -33.6% (active), the growth (SF-539 CNS) was -9.75% (active) and the growth (M14 melanoma) was -13.1% (active).
In the case of CC(=O)[O][Hg][c]1c(N)c(C)cc(C)c1F, the growth (NCI-H23 lung) was 48.6%, the growth (NCI-H226 lung) was 90.2% and the growth (NCI-H322M lung) was 85.1%. The growth (HOP-62 NSCLC) was 59.5%, the growth (NCI-H460 lung) was 43.8% and the growth (HOP-92 NSCLC) was 12.1%. The growth (NCI-H522 lung) was -42.2% (active), the growth (A549/ATCC NSCLC) was 84.7% and the growth (786-0 renal) was -31.7% (active). The growth (COLO 205 colon) was -16.6% (active), the growth (DU-145 prostate) was 36.3% and the growth (K-562 leukemia) was 5.95% (active). The growth (MALME-3M melanoma) was -72.4% (active), the growth (MDA-MB-231 breast) was 7.24% (active) and the growth (SF-268 CNS) was -15.5% (active). It also gave a growth (SF-295 CNS) of 73%, a growth (SF-539 CNS) of 28.3% and a growth (UACC-257 melanoma) of 31%. The growth (M14 melanoma) was 5.84% (active).
c1ccc(Nc2nc(-c3ccccc3)c[se]2)cc1 gave a growth (NCI-H23 lung) of 87.2%, a growth (NCI-H226 lung) of 81.4% and a growth (NCI-H322M lung) of 69.8%. The growth (HOP-62 NSCLC) was 69.8%, the growth (NCI-H460 lung) was 100% and the growth (HOP-92 NSCLC) was 59.8%. For the same molecule, the growth (NCI-H522 lung) was 68.6%, the growth (A549/ATCC NSCLC) was 87.5% and the growth (786-0 renal) was 93%. It also gave a growth (COLO 205 colon) of 104%, a growth (DU-145 prostate) of 98.4% and a growth (K-562 leukemia) of 80.1%. It also gave a growth (MALME-3M melanoma) of 78.6%, a growth (MDA-MB-231 breast) of 64.3% and a growth (SF-268 CNS) of 95.7%. It also gave a growth (SF-295 CNS) of 93%, a growth (SF-539 CNS) of 93.7% and a growth (UACC-257 melanoma) of 98.6%. It also gave a growth (M14 melanoma) of 87.3%.
For O=C(O)C(O)C(O)C1[O][Sb]([c]2ccc([N+](=O)[O-])cc2)[O]C1CO (stereo not given), the growth (NCI-H23 lung) was 101%, the growth (NCI-H226 lung) was 93.4% and the growth (NCI-H322M lung) was 102%. It also gave a growth (HOP-62 NSCLC) of 110%, a growth (NCI-H460 lung) of 100% and a growth (HOP-92 NSCLC) of 102%. The growth (NCI-H522 lung) was 94.6%, the growth (A549/ATCC NSCLC) was 94.4% and the growth (786-0 renal) was 104%. It also gave a growth (COLO 205 colon) of 115%, a growth (DU-145 prostate) of 116% and a growth (K-562 leukemia) of 99.6%. The growth (MALME-3M melanoma) was 116%, the growth (MDA-MB-231 breast) was 99.3% and the growth (SF-268 CNS) was 106%. For the same molecule, the growth (SF-295 CNS) was 101%, the growth (SF-539 CNS) was 102% and the growth (UACC-257 melanoma) was 95.7%. It also gave a growth (M14 melanoma) of 106%.
CC[C@H](C)[C@H](NC(=O)[C@H]1CCCCN1C)C(=O)N(C)[C@H](CCc1nc(C(=O)N[C@@H](Cc2ccccc2)C[C@H](C)C(=O)OC)cs1)C(C)C was tested, and the growth (NCI-H23 lung) was 31%, the growth (NCI-H226 lung) was 28.6% and the growth (NCI-H322M lung) was 40.9%. The growth (HOP-62 NSCLC) was 14.3%, the growth (NCI-H460 lung) was 6.43% (active) and the growth (HOP-92 NSCLC) was 12.9%. For the same molecule, the growth (NCI-H522 lung) was -14.6% (active), the growth (A549/ATCC NSCLC) was 17% and the growth (786-0 renal) was 7.3% (active). For the same molecule, the growth (COLO 205 colon) was -64.1% (active), the growth (DU-145 prostate) was 6.52% (active) and the growth (K-562 leukemia) was 9.7% (active). For the same molecule, the growth (MALME-3M melanoma) was 65.4%, the growth (MDA-MB-231 breast) was 11.8% and the growth (SF-268 CNS) was 19.6%. For the same molecule, the growth (SF-295 CNS) was 7.05% (active), the growth (SF-539 CNS) was 0.775% (active) and the growth (M14 melanoma) was -15.3% (active).
In the case of O=Cc1cn(Cc2ccc(Cl)cc2)c2ccccc12, the growth (NCI-H23 lung) was 84.9%, the growth (NCI-H226 lung) was -26.9% (active) and the growth (NCI-H322M lung) was 82.5%. For the same molecule, the growth (HOP-62 NSCLC) was 76.9%, the growth (NCI-H460 lung) was 5.05% (active) and the growth (HOP-92 NSCLC) was 76.4%. The growth (NCI-H522 lung) was 93.4%, the growth (A549/ATCC NSCLC) was 64.8% and the growth (786-0 renal) was 94.1%. For the same molecule, the growth (COLO 205 colon) was 22%, the growth (DU-145 prostate) was 95.5% and the growth (K-562 leukemia) was 40.5%. For the same molecule, the growth (MALME-3M melanoma) was 96.5%, the growth (MDA-MB-231 breast) was 96.1% and the growth (SF-268 CNS) was 89.6%. For the same molecule, the growth (SF-295 CNS) was 46%, the growth (SF-539 CNS) was 87.4% and the growth (UACC-257 melanoma) was 21.8%. It also gave a growth (M14 melanoma) of 83.8%.

Source: PubChem BioAssay (NCI)
